Results reported in PMC5540273 (PLoS ONE, 2017).

How the values were obtained:
Details in all cases: concentration: 1 μM, replicates: in singlicate; n = 1
MYO3A = test system: MYO3A
MYO3B = test system: MYO3B
NDR1 = test system: T1, NDR1
T1 construct: gene STK38

NDR2 = test system: NDR2
NEK10 = test system: NEK10
NEK11 = test system: NEK11
NEK1 = test system: NEK1
NEK2 = test system: NEK2
NEK3 = test system: NEK3
NEK4 = test system: NEK4
NEK5 = test system: NEK5
NEK6 = test system: NEK6
NEK7 = test system: NEK7
NEK9 = test system: NEK9
NIK = test system: T2, NIK
T2 construct: gene MAP3K14

NIM1 = test system: T3, NIM1
T3 construct: gene MGC42105

NLK = test system: NLK
OSR1 = test system: T4, OSR1
T4 construct: gene OXSR1

PAK1 = test system: PAK1
PAK2 = test system: PAK2
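Further: KINOMEscan kinase panel screen.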

| Structure (SMILES) | %Inh (MYO3A) | %Inh (MYO3B) | %Inh (NDR1) | %Inh (NDR2) | %Inh (NEK10) | %Inh (NEK11) | %Inh (NEK1) | %Inh (NEK2) | %Inh (NEK3) | %Inh (NEK4) | %Inh (NEK5) | %Inh (NEK6) | %Inh (NEK7) | %Inh (NEK9) | %Inh (NIK) | %Inh (NIM1) | %Inh (NLK) | %Inh (OSR1) | %Inh (PAK1) | %Inh (PAK2) |
| --- | --- | --- | --- | --- | --- | --- | --- | --- | --- | --- | --- | --- | --- | --- | --- | --- | --- | --- | --- | --- |
| CCn1c(-c2c(N)noc2C)nc2cnccc21 [SB-737856] | 16% | 0% | 0% | 0% | 8% | 0% | 73% | 1% | 14% | 21% | 0% | 0% | 2% | 0% | 3% | 36% | 0% | 4% | 27% | 32% |
| Cc1nccc(-c2c(-c3ccc(F)cc3)ncn2CCCN2CCOCC2)n1.Cl [SB-282975] | 0% | 0% | 3% | 7% | 0% | 16% | 0% | 4% | 27% | 0% | 16% | 20% | 0% | 13% | 48% | 15% | 0% | 15% | 0% | 6% |
| CNc1nc(-c2ccc3c(N)n[nH]c3c2)cc(N2C[C@@H](C(=O)NC3CCCCC3)OC[C@H]2C)n1 [GSK2375584] | 35% | 0% | 29% | 28% | 9% | 0% | 2% | 0% | 11% | 0% | 11% | 0% | 0% | 4% | 5% | 0% | 9% | 6% | 14% | 16% |
| Cc1c(Cn2c(C)c(C)n3c(=O)cc(N4CCOCC4)nc23)cccc1C(F)(F)F [GSK2328680] | 0% | 0% | 0% | 2% | 0% | 5% | 0% | 8% | 0% | 19% | 0% | 0% | 0% | 12% | 9% | 11% | 12% | 11% | 0% | 0% |
| CC(C)c1cc(-c2ccc3c(N)n[nH]c3c2)nc(N)n1 [GSK2250882] | 9% | 0% | 17% | 0% | 8% | 0% | 0% | 0% | 0% | 0% | 0% | 0% | 0% | 18% | 0% | 10% | 19% | 16% | 20% | 16% |
| COc1ccc2cc(-c3nc(-c4ccccc4C(C)C)[nH]c3-c3ccncc3)ccc2c1 [SB-660566] | 0% | 0% | 18% | 0% | 45% | 4% | 41% | 0% | 0% | 15% | 0% | 2% | 0% | 4% | 0% | 13% | 29% | 3% | 25% | 28% |
| CS(=O)(=O)CCNCc1nc(-c2ccc3ncnc(Nc4ccc5c(cnn5Cc5ccccc5)c4)c3c2)cs1.Cl.Cl [GW569716] | 34% | 0% | 8% | 0% | 16% | 29% | 0% | 0% | 2% | 3% | 0% | 0% | 0% | 0% | 26% | 41% | 16% | 0% | 0% | 1% |
| O=C1NC(=O)C(c2ccc(Cl)cc2)=C1Nc1ccc(O)cc1 [SB-340867] | 0% | 0% | 14% | 12% | 0% | 0% | 0% | 0% | 0% | 0% | 0% | 0% | 11% | 0% | 0% | 0% | 0% | 0% | 0% | 7% |
| COc1ccc(Nc2nccc(N3CCC(NC(=O)c4cc5ccccc5s4)C3)n2)cc1 (stereo not drawn) [GSK1379738] | 11% | 0% | 0% | 0% | 16% | 0% | 2% | 1% | 15% | 0% | 19% | 0% | 0% | 0% | 1% | 9% | 20% | 0% | 2% | 0% |
| Nc1cccc(-c2ccc3c(N)n[nH]c3c2)n1 [GSK2192730] | 15% | 0% | 23% | 0% | 0% | 0% | 18% | 7% | 9% | 0% | 9% | 0% | 0% | 17% | 1% | 0% | 0% | 3% | 16% | 5% |
| Cc1ccc(NC(=O)Nc2ccc(Cl)c(C(F)(F)F)c2)cc1-c1ccc(C(=O)Nc2ccncc2)cc1 [GSK1398470] | 60% | 0% | 23% | 0% | 2% | 0% | 0% | 23% | 2% | 17% | 11% | 12% | 2% | 20% | 0% | 0% | 21% | 35% | 19% | 19% |
| O=c1cc(N2CCOCC2)nc2n(Cc3cccc(Cl)c3Cl)c3ccccc3n12 [GSK2299009] | 0% | 6% | 33% | 0% | 9% | 0% | 0% | 14% | 3% | 8% | 30% | 4% | 20% | 24% | 0% | 2% | 25% | 11% | 0% | 5% |
| COC(=O)c1cccc(NC(=O)NC2CCN(c3ccnc(Nc4ccc(OC)cc4)n3)C2)c1 (stereo not drawn) [GSK1379746] | 1% | 0% | 0% | 0% | 24% | 8% | 0% | 0% | 14% | 0% | 23% | 0% | 0% | 0% | 8% | 53% | 35% | 0% | 0% | 0% |
| Cc1ccc(NC(=O)Nc2ccc(Cl)cc2)cc1-c1ccc(C(=O)Nc2ccncc2)cc1 [GSK1398472] | 22% | 0% | 17% | 0% | 13% | 0% | 3% | 0% | 10% | 6% | 10% | 0% | 0% | 0% | 22% | 16% | 11% | 5% | 0% | 0% |
| O=C(Nc1n[nH]c2nc(-c3cccs3)c(Br)cc12)C1CCCC1 [SB-743341] | 17% | 42% | 15% | 15% | 12% | 0% | 0% | 0% | 5% | 0% | 14% | 16% | 14% | 15% | 0% | 15% | 2% | 8% | 0% | 13% |
| COc1ccc(CSc2nnc(-c3ccc4c(c3)CCO4)o2)cc1 | 0% | 0% | 0% | 0% | 0% | 0% | 10% | 0% | 26% | 0% | 0% | 0% | 0% | 0% | 0% | 0% | 0% | 0% | 18% | 9% |
| COc1nccc(-c2c(-c3ccc(F)cc3)ncn2CCCN2CCOCC2)n1 [SB-282852] | 5% | 0% | 16% | 0% | 0% | 2% | 0% | 0% | 29% | 0% | 0% | 0% | 0% | 0% | 18% | 34% | 0% | 0% | 0% | 0% |
| Cc1cnc(N)c(/C=C/c2cncc(C(=O)NCCc3ccc(Cl)cc3Cl)c2)c1.Cl [GSK190937] | 6% | 0% | 21% | 21% | 13% | 0% | 5% | 10% | 0% | 0% | 9% | 0% | 0% | 0% | 10% | 18% | 7% | 0% | 4% | 10% |
| COc1ccc(Nc2nccc(N3CCC(NC(=O)C(C)c4ccc(Cl)cc4)C3)n2)cc1 (stereo not drawn) [GSK1379735] | 0% | 7% | 0% | 0% | 7% | 0% | 0% | 13% | 0% | 10% | 32% | 0% | 6% | 2% | 12% | 13% | 14% | 0% | 16% | 38% |
| COc1ccc(Nc2nccc(-c3ccc(NC(=O)c4cc5cc(F)ccc5[nH]4)cc3)n2)cc1 [GSK1229496] | 0% | 0% | 7% | 2% | 0% | 17% | 0% | 0% | 0% | 0% | 14% | 0% | 0% | 0% | 30% | 0% | 23% | 8% | 0% | 0% |
| COc1cccc(NC(=O)Nc2ccc(C)c(-c3ccc(C(=O)Nc4ccncc4)cc3)c2)c1 [GSK1398474] | 0% | 0% | 51% | 0% | 47% | 0% | 25% | 0% | 7% | 15% | 2% | 3% | 0% | 12% | 0% | 0% | 30% | 6% | 29% | 16% |
